Measured values as given in PubChem BioAssay.
Values joined by “and” are separate entries in the source; they are usually repeats but may differ in a detail not shown here. Identical values can stand only once. Results filed as inconclusive are left out. Active and inactive are the calls of the source.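 How the source made its calls, unless noted: active means compounds whose cell count with miR-34 switched on is under 0.7 times the count with it off; inactive means the rest.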

How the values were obtained:
[1] = liver-stage malaria parasite growth inhibition, primary screen, cell-based, HepG2, luciferase luminescence, HepG2 viability (AID 624349; in the data active means parasite load remaining mostly below about 12%, no sharp cut-off; inactive means mostly above about 10%;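 further: 100% = mean of DMSO negative control wells on the same plate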); conditions: P. berghei liver stage in HepG2, luciferase luminescence, concentration not given here; parasite load remaining: stronger effect = lower value; viability: measured here: HepG2 viability without parasites
[2] = stimulators of nuclear beta-catenin in C2C12, primary screen, imaging, WNT3A-conditioned medium, mouse C2C12, NPC library (AID 1117326; in the data active means nuclear beta-catenin stimulation mostly above about 4.2%, no sharp cut-off; inactive means mostly below about 10%; further: reference of the scale not given here); conditions: stronger effect = higher value
[3] = stimulators of insulin release from INS-1E, primary screen, cell-based, 5 mM glucose, NPC library (AID 1117329;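 active means compound raises insulin release from rat beta cells at 5 mM glucose, no numeric limit stated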; further: reference of the scale not given here); conditions: rat INS-1E insulin secretion, at 10 µM, stronger effect = higher value
[4] = growth inhibition of GSK3B-pretreated HCT116 cells – cell-based, CellTiter-Glo, 0.2 to 20 µM (AID 1117336;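 active means compounds lowering colon cancer cell viability after pretreatment blocking the GSK3B kinase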); conditions: HCT116 viability after GSK3B inhibitor, at 20 µM, stronger effect = higher value
[5] = inhibition of endothelial tube formation, primary screen, imaging, VEGF stimulated, CD31 staining, tube area, NPC library (AID 1117340;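 active means compound that reduces growth-factor-driven endothelial tube area in a mixed cell culture, no cutoff stated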); conditions: VEGF-stimulated ADSC/ECFC co-culture, at 10 µM, stronger effect = higher value
[6] = glucagon-like peptide 1 release enhancers, primary assay, NCI-H716 cell line, NPC library (AID 1117341;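 active means compound raises GLP1 secretion from the human gut endocrine cells, with no numeric limit stated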; further: reference of the scale not given here); conditions: NCI-H716 cells, at 10 µM, stronger effect = higher value
[7] = HCT116 colon cancer cell growth inhibition, primary screen, CellTiter-Glo luminescence, NPC library (AID 1117342;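 active means compounds that lower survival of HCT116 colon cancer cells in the luminescence readout, no numeric limit stated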); conditions: at 20 µM (top of the series)
[8] = CellTiter-Glo luminescent readout of SW480 viability loss, NPC library primary (AID 1117343;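 active means compounds that lower viability of the colon cancer cells in the luminescence readout, with no numeric limit stated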); conditions: CellTiter-Glo luminescence; at 20 µM (top of the series) unless noted
[9] = decreased DLD-1 cellular survival, CellTiter-Glo luminescent readout, NPC compound collection, primary HTS (AID 1117346;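 active means compounds that lower survival of DLD-1 colon cancer cells in the luminescence readout, no cutoff given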); conditions: DLD-1 viability, CellTiter-Glo luminescence; at 20 µM (top of the series)
[10] = tested on: Aerobactin synthetase IucA (Klebsiella pneumoniae); assay: IucA aerobactin synthetase inhibitors, biochemical, Tocris library, absorbance (AID 1345561; call rule not given here;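 further: 100% = enzyme without compound and 0% = no enzyme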); conditions: purified IucA enzyme assay, absorbance (OD) read-out; stronger effect = lower value;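 tested at 8 µM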
[11] = sensitizers of A549 cells to miR-34 induction, primary screen, imaging, A549 dox-inducible miR-34, nuclei and caspase counts (AID 1347080); conditions: A549 miR-34 inducible, Hoechst nuclei count, 48 h
[12] = survival rescue of mitochondrial mutant cells in low glucose, primary screen, MELAS cybrids, Rieske KO mouse fibroblasts, CellTiter-Glo (AID 1508586;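 active means mean z-score across replicates of 1.96 or higher in either the MELAS or the Rieske mutant cell line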;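 further: z relative to plate mean and SD of compound and empty wells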)
[13] = viability rescue of complex I mutant cybrids, primary screen, cell-based, galactose medium, ATP luminescence (AID 1645843;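 active means z-score of at least 1.8 in each of two replicates, scored against plate mean and spread of sample wells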;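 further: positive z means more ATP and so rescue of galactose-driven cybrid death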); conditions: complex I mutant cybrid cells, 72 h, stronger effect = higher value
[14] = target: NAD(+) hydrolase SARM1 (Homo sapiens) (UniProt Q6SZW1); assay: SARM1 TIR NADase inhibitors, cell lysate, NAD-Glo luminescence (AID 1508614;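 active means compound whose remaining NAD level is above about 45 nM, limit read from the data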); conditions: SAM-TIR HEK293T lysate NADase, at 1 µM, stronger effect = higher value
[15] = growth inhibition of DIPG glioma cells, dose response, cell-based, SU-DIPG-XVII, MIPE5.0, CellTiter-Glo, qHTS (AID 1347060; cut-off not given, nearly all actives have AC50 up to about 26 µM;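 further: cells exposed to compound for 48 hours before viability readout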); conditions: SU-DIPG-XVII viability, CellTiter-Glo ATP luminescence
[16] = SU-DIPG-XXV glioma cell viability, MIPE5.0 library, qHTS (AID 1347068; cut-off not given, nearly all actives have IC50 up to about 30 µM;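 further: cells exposed to compound for 48 hours before viability readout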)
[17] = stronger effect = lower value, cell number ratio, induced over uninduced
[18] = measured here: relative caspase fold change +Dox/-Dox
[19] = measured here: total cells with miR-34 induction, stronger effect = lower value
[20] = measured here: total cells without miR-34 induction
[21] = MELAS cybrid survival, CellTiter-Glo 48 h, stronger effect = higher value
[22] = Rieske KO mouse fibroblast survival, CellTiter-Glo 72 h

Sequence of NAD(+) hydrolase SARM1 (Homo sapiens) (Q6SZW1 whole entry, looked up): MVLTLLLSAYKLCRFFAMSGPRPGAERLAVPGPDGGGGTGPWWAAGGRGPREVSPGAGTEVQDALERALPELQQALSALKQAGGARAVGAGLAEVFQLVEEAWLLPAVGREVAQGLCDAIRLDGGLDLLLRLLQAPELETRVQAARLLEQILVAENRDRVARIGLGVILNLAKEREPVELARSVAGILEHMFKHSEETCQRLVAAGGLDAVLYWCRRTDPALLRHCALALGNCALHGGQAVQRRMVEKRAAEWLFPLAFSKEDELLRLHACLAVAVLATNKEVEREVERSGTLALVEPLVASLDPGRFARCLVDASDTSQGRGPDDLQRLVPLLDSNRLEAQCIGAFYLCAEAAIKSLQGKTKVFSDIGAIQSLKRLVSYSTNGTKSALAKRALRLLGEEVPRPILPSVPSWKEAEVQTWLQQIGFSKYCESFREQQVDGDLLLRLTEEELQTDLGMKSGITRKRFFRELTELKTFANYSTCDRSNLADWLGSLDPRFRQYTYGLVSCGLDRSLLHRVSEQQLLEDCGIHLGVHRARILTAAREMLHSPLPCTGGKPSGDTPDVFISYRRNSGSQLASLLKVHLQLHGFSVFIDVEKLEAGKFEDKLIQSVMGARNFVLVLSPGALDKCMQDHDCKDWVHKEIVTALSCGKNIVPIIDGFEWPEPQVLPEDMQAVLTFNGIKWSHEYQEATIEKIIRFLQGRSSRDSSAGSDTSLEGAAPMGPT

## CCc1cc(Cl)c(OC)c(C(=O)NC[C@@H]2CCCN2CC)c1O
[1]
  parasite load remaining: 103% (inactive)
  viability: 87.5%
[2]; at 10 µM
  nuclear beta-catenin stimulation: 4.5% (inactive)
[2]; stimulation, at 2 µM
  nuclear beta-catenin stimulation: 1.7%
[3]
  insulin secretion stimulation: 5.2% (inactive)
[4]
  viability decrease: -86.7% (inactive)
[5]
  tube area decrease: 2.8% (inactive)
[6]
  GLP1 secretion stimulation: 5.8% (inactive)
[7]
  inhibition of viability: 51.9% (active)
[8]
  viability decrease (inhibition): 58.3% (active)
[9]
  viability decrease (inhibition): 14.4% (inactive)
[10]
  remaining activity: 112% (inactive)
[11]; [17]
  fold change: 0.835 (inactive) and 0.921 (inactive)
[11]; [18]
  fold change: 0.937 and 0.744
[11]; [19]
  cell count: 7860 and 8160
[11]; [20]
  cell count: 9410 and 8850
[12]; [21]
  z-score: 0.117 (inactive)
[12]; [22]
  z-score: 0.179
[13]
  z-score: -0.605 (inactive)

## CC[N+](CC)(CC)CCOc1ccc(/C=C/c2ccccc2)cc1
[2]; at 10 µM
  nuclear beta-catenin stimulation: 0.4% (inactive)
[2]; stimulation, at 2 µM
  nuclear beta-catenin stimulation: -0.8%
[3]
  insulin secretion stimulation: 1.3% (inactive)
[4]
  viability decrease: -35.4% (inactive)
[5]
  tube area decrease: 82.5% (active)
[6]
  GLP1 secretion stimulation: -1.8% (inactive)
[7]
  inhibition of viability: 46.8% (inactive)
[8]
  viability decrease (inhibition): -6% (inactive)
[9]
  viability decrease (inhibition): 56.2% (active)
[10]
  remaining activity: 112% (inactive)
[11]; [17]
  fold change: 1.12 (inactive) and 0.929 (inactive)
[11]; [18]
  fold change: 0.542 and 0.715
[11]; [19]
  cell count: 2640 and 2410
[11]; [20]
  cell count: 2350 and 2590
[13]
  z-score: -1.29 (inactive) and -0.77 (inactive)

## CC(C)C(=O)c1c(C(C)C)nn2ccccc12
[1]
  parasite load remaining: 83.4% (inactive)
  viability: 97%
[2]; at 10 µM
  nuclear beta-catenin stimulation: -0.8% (inactive)
[2]; stimulation, at 2 µM
  nuclear beta-catenin stimulation: 0.4%
[3]
  insulin secretion stimulation: 24.5% (active)
[4]
  viability decrease: 39.4% (inactive)
[5]
  tube area decrease: -13.6% (inactive)
[6]
  GLP1 secretion stimulation: 3.4% (inactive)
[7]
  inhibition of viability: 31.8% (inactive)
[8]
  viability decrease (inhibition): 5% (inactive)
[9]
  viability decrease (inhibition): 1.8% (inactive)
[10]
  remaining activity: 110% (inactive)
[11]; [17]
  fold change: 1.02 (inactive) and 0.934 (inactive) and 0.944 (inactive)
[11]; [18]
  fold change: 0.854 and 0.782 and 0.951
[11]; [19]
  cell count: 9930 and 7850 and 8420
[11]; [20]
  cell count: 9700 and 8400 and 8930
[12]; [21]
  z-score: 1.07 (inactive) and 0.83 (inactive)
[12]; [22]
  z-score: -0.15 and -1.19
[13]
  z-score: 0.105 (inactive) and -0.07 (inactive) and 0.255 (inactive)

## c1cc(CN2CCCCC2)cc(OCCCNc2nc3ccccc3s2)c1
[2]; at 10 µM
  nuclear beta-catenin stimulation: 3.6% (inactive)
[2]; stimulation, at 2 µM
  nuclear beta-catenin stimulation: 0.7%
[3]
  insulin secretion stimulation: 32.8% (active)
[4]
  viability decrease: 29.5% (inactive)
[5]
  tube area decrease: 22.6% (inactive)
[6]
  GLP1 secretion stimulation: 0.5% (inactive)
[7]
  inhibition of viability: 53.3% (active)
[8]
  viability decrease (inhibition): -462% (inactive)
[9]
  viability decrease (inhibition): 58.6% (active)
[10]
  remaining activity: 120% (inactive)
[11]; [17]
  fold change: 1.11 (inactive) and 0.901 (inactive)
[11]; [18]
  fold change: 0.913 and 0.9
[11]; [19]
  cell count: 7430 and 7110
[11]; [20]
  cell count: 6660 and 7890
[13]
  z-score: -1.34 (inactive) and -0.8 (inactive)

## C=CCn1c(=O)n([C@@H]2O[C@H](CO)[C@@H](O)[C@H]2O)c2nc(N)[nH]c(=O)c21
[2]; at 10 µM
  nuclear beta-catenin stimulation: 0.1% (inactive)
[2]; stimulation, at 2 µM
  nuclear beta-catenin stimulation: 2.4%
[3]
  insulin secretion stimulation: -0.5% (inactive)
[4]
  viability decrease: -3.9% (inactive)
[5]
  tube area decrease: 12.2% (inactive)
[6]
  GLP1 secretion stimulation: 0.6% (inactive)
[7]
  inhibition of viability: 2.2% (inactive)
[8]
  viability decrease (inhibition): -8.4% (inactive)
[9]
  viability decrease (inhibition): 1% (inactive)
[10]
  remaining activity: 101% (inactive)
[11]; [17]
  fold change: 0.961 (inactive)
[11]; [18]
  fold change: 1.57
[11]; [19]
  cell count: 9010
[11]; [20]
  cell count: 9380
[13]
  z-score: 0.185 (inactive)

## O=C(O)Cn1c(C(=O)Nc2nc(-c3ccccc3Cl)cs2)cc2ccccc21
[2]; at 10 µM
  nuclear beta-catenin stimulation: 0.7% (inactive)
[2]; stimulation, at 2 µM
  nuclear beta-catenin stimulation: -0.5%
[3]
  insulin secretion stimulation: 0.05% (inactive)
[4]
  viability decrease: 104% (active)
[5]
  tube area decrease: 47.9% (active)
[6]
  GLP1 secretion stimulation: 5.4% (inactive)
[7]
  inhibition of viability: 72.1% (active)
[8]
  viability decrease (inhibition): 102% (active)
[9]
  viability decrease (inhibition): 60.6% (active)
[10]
  remaining activity: 99.8% (inactive)
[11]; [17]
  fold change: 0.989 (inactive)
[11]; [18]
  fold change: 1.35
[11]; [19]
  cell count: 8300
[11]; [20]
  cell count: 8400
[13]
  z-score: 1.2 (inactive)

## CC(C)OC(=O)c1cc2c(OCC(O)CNC(C)(C)C)cccc2[nH]1 (stereo unspecified)
[2]; at 10 µM
  nuclear beta-catenin stimulation: 0.4% (inactive)
[2]; stimulation, at 2 µM
  nuclear beta-catenin stimulation: 5.8%
[3]
  insulin secretion stimulation: 13.3% (inactive)
[4]
  viability decrease: 9.2% (inactive)
[5]
  tube area decrease: 1.9% (inactive)
[6]
  GLP1 secretion stimulation: 4.8% (inactive)
[7]
  inhibition of viability: 40.5% (active)
[8]
  viability decrease (inhibition): 58.6% (active)
[9]
  viability decrease (inhibition): 7.6% (inactive)
[10]
  remaining activity: 116% (inactive)
[11]; [17]
  fold change: 0.915 (inactive)
[11]; [18]
  fold change: 0.769
[11]; [19]
  cell count: 9290
[11]; [20]
  cell count: 10200
[13]
  z-score: -0.48 (inactive)

## CN1CCC[C@@H]1Cc1c[nH]c2ccc(CCS(=O)(=O)c3ccccc3)cc12
[2]; at 10 µM
  nuclear beta-catenin stimulation: 1.8% (inactive)
[2]; stimulation, at 2 µM
  nuclear beta-catenin stimulation: 1%
[3]
  insulin secretion stimulation: 3.3% (inactive)
[4]
  viability decrease: 30.6% (inactive)
[5]
  tube area decrease: 0.6% (inactive)
[6]
  GLP1 secretion stimulation: 5.3% (inactive)
[7]
  inhibition of viability: 36.8% (inactive)
[8]
  viability decrease (inhibition): 19.5% (inactive)
[9]
  viability decrease (inhibition): -0.8% (inactive)
[10]
  remaining activity: 117% (inactive)
[11]; [17]
  fold change: 0.993 (inactive) and 0.947 (inactive)
[11]; [18]
  fold change: 1.11 and 0.557
[11]; [19]
  cell count: 9730 and 9170
[11]; [20]
  cell count: 9790 and 9680
[14]
  remaining NAD: 10 nM (inactive)
[13]
  z-score: -0.6 (inactive) and -0.525 (inactive)

## CC[C@]1(O)C[C@H]2CN(CCc3c([nH]c4ccccc34)[C@@](C(=O)OC)(c3cc4c(cc3OC)N(C=O)[C@H]3[C@@](O)(C(=O)OC)[C@H](OC(C)=O)[C@]5(CC)C=CCN6CC[C@]43[C@@H]65)C2)C1
[1]
  parasite load remaining: 14.9% (inactive)
  viability: 84%
[2]; at 10 µM
  nuclear beta-catenin stimulation: 44% (active)
[2]; stimulation, at 2 µM
  nuclear beta-catenin stimulation: 76%
[3]
  insulin secretion stimulation: -1.1% (inactive)
[4]
  viability decrease: 98.6% (active)
[5]
  tube area decrease: 109% (active)
[6]
  GLP1 secretion stimulation: 4.5% (inactive)
[7]
  inhibition of viability: 67% (active)
[8]
  viability decrease (inhibition): 56% (active)
[9]
  viability decrease (inhibition): 59.1% (active)
[10]
  remaining activity: 121% (inactive)
[15]
  AC50: 29.5 nM (active)
[16]
  IC50: 235 nM (active)
[11]; [17]
  fold change: 0.912 (inactive) and 1.12 (inactive)
[11]; [18]
  fold change: 1.85 and 0.866
[11]; [19]
  cell count: 1380 and 1910
[11]; [20]
  cell count: 1510 and 1710
[12]; [21]
  z-score: -2.16 (inactive)
[12]; [22]
  z-score: 1.73
[14]
  remaining NAD: 10 nM (inactive)
[13]
  z-score: -0.515 (inactive) and -1.81 (inactive)
